Measurements as given in the supplement of paper PMC10338343.
± gives the standard deviation.

Each sequence was assayed on MILI (PIWIL2) piRISC loaded with L1MC piRNA (26 nt) (assay: pre-steady-state target cleavage rate (min^-1); guide: L1MC piRNA 5'p-UAACUAAAUACUAUGCAAGCUGUAGG; MIWI and MILI are mouse PIWI proteins and EfPiwi is from a freshwater sponge; tags in brackets are library labels; higher = faster piRNA-guided slicing of the target). Settings: auxiliary factor: none (no GTSF1).
How it was run: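 Sequencing of uncleaved targets, normalised to depth and to weakly complementary targets, was the readout of this Cleave-'n-Seq assay. A transcribed, DNA-blocked target RNA library (0.1 nM) was mixed with 1 nM active affinity-purified piRISC carrying one synthetic guide, with or without 500 nM GTSF1 partner protein, in HEPES–potassium acetate buffer at 33 °C for 0–8 or 0–960 min. Three trials were pooled, k3 was capped at 0.0001 min^-1, and a burst-and-steady-state fit gave the pre-steady-state cleavage rate.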

Sequence	pre-steady-state target cleavage rate
UCCUCCUACAGCUUGCAUAGUAGUUUAGUUA	0.007 ± 0.0022
UCCUGGAACAGCCUGCAUAGUAUUUAGUUA	0.00896 ± 0.0029
UCCUGGAUCAGGUUGCAAAGUAUUUAGUUA	0.00902 ± 0.0027
UCCUGCUAGACCUUGCAUAGUAUUUAGUUA	0.00811 ± 0.0031
UCCUGGUAGAGCUUGCAUAGUAUAUAGUUA	0.00638 ± 0.0021
UCCUGGAUGAGCUUGCAUAGUAUUUAGUAA	0.00773 ± 0.0026
UCCUGCAUGAGCUUGCAUAGUAUUUAGUAA	0.00554 ± 0.0022
UCCUCCUACAGCUUGCAUCGUAUUUAGUUA	0.00682 ± 0.0021
UCCUGGAUCAGCUUCAUAGUAUUUAGUUA	0.00548 ± 0.0028
UCCUGGAUGACGUUGCAUAGUAUUUAGUUA	0.00683 ± 0.0027
UCCUGGAUCACGCUUGCAUAGUAUUUAGUUA	0.00715 ± 0.0036
UCCUGGAUCAGCUUGCAUAGUAUUUAGAUA	0.00393 ± 0.0016
UCCUGGAACAGCUUGCAUAGUAUUUAGUAA	0.00459 ± 0.002
UCCUGGAUCAGCUUGCAAAGUUUUUAGUUA	0.0042 ± 0.0022
UCCUGGUUCAGCUUGCAUAGUAAUUAGUUA	0.00723 ± 0.0031
UCCUCCUACAGCUUGCAUAGUAUUUAGUAA	0.00585 ± 0.0026
UCCUGCUACAGCUUCGAUAGUAUUUAGUUA	0.00716 ± 0.002
UCCUGGAACAGCUUGCAUGGUAUUUAGUUA	0.00826 ± 0.0025
UCCUCCUACAGCUUGCAUAGUAUUUAGAUA	0.00357 ± 0.003
UCCUGGAACAGCUUGCAUGUAUUUAGUUA	0.00308 ± 0.0027

Sequence	pre-steady-state target cleavage rate
UCCUGGAACAUGCUUGCAUAGUAUUUAGUUA	0.00694 ± 0.0023
UCCUGGAUCAGGUAGCAUAGUAUUUAGUUA	0.00574 ± 0.0022
UCCUGGAACAGACUUGCAUAGUAUUUAGUUA	0.00682 ± 0.0024
UCCUGGAUGUCCUUGCACAGUAUUUAGUUA	0.00389 ± 0.0023
UCCUGGAUCAGCUUACAUAGUAUUUAGUUA	0.00805 ± 0.0023
UCCUGCUACAGCUAGCAUAGUAUAUAGUUA	0.00448 ± 0.0023
UCCUGCUUCAGCUUGCAAAGUAUUUAGUUA	0.00828 ± 0.0015
UCCUGCUACAGGAUGCAUAGUAUUUAGUAA	0.00446 ± 0.0019
UCCUCGUACAGCUAGCAUAGUAUUUAGUUA	0.00766 ± 0.0022
UCCUGGUACAGCUUGCAUUGUAUUUAGUUA	0.0101 ± 0.0041
UCCUGCUACAGCUGGCAUAGUAUUUAGUUA	0.00759 ± 0.0024
UCCUGGAUGAGCUUGCAUAGUAAUUAGUUA	0.00598 ± 0.0024
UCCUGGAUGAGCUUGCUUAGUAUUUAGUUA	0.00685 ± 0.0025
UCCUCCUACAGCUAGCAUAGUAUUUAGUUA	0.00812 ± 0.0022
UCCUGGAUGAGGUUGCAUAGUAAUUAGUUA	0.00411 ± 0.0022
UCCUGCUACAGCUUGCAUAGUAUUUAUUUA	0.00466 ± 0.0021
UCCUGUUACAGCUUGCAUAGUAUUUAGUUA	0.0102 ± 0.0034
UCCUGGAUCAGCUUCGAUAGUAUUUAGUUA	0.0034 ± 0.0021
UCCUGGAACCAGCUUGCAUAGUAUUUAGUUA	0.00736 ± 0.0021
UCCUGCUACUGCUUGCAUACUAUUUAGUUA	0.00293 ± 0.0023
